Potency and affinity values are given separately.
Each molecule was assayed against CAAX prenyl protease 2 (Homo sapiens) (UniProt Q9Y256) (assay: human Rce1 protease inhibitors, dose response, biochemical, yeast membranes, quenched-peptide fluorescence, cherry-pick (AID 588849)). Settings: yeast membrane fractions expressing human Rce1, quenched-peptide fluorescence, 4 h; series mostly up to 10 µM; activity change, negative = inhibition: at the top concentration; call rule not given here.
Sequence of CAAX prenyl protease 2 (Homo sapiens) (Q9Y256 whole entry, looked up): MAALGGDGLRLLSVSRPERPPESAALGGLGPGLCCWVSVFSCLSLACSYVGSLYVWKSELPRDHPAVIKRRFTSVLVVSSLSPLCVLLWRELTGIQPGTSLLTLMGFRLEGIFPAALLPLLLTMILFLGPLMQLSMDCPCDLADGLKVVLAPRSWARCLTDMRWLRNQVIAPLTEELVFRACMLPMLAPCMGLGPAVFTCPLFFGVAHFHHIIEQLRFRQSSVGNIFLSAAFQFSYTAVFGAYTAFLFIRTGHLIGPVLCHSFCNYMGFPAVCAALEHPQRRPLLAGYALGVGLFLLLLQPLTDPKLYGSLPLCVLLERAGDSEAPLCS

Activity change, negative = inhibition, inactive:
CCOC(=O)[C@@H]1[C@H]2COc3ccc(Br)cc3[C@@H]2N2C(=O)N(c3cccc(Cl)c3)C(=O)[C@]12C 2.86%
COCCN1C(=O)/C(=C/c2ccc(Oc3ccc([N+](=O)[O-])cn3)c(OC)c2)SC1=Nc1ccccc1 -9.83%
Oc1c(N=NC(=S)Nc2ccccc2F)c2ccccc2n1Cc1ccccc1Cl -16%
Cc1ccc(S(=O)(=O)c2cn(C)c3cc(N4CCOCC4)c(F)cc3c2=O)cc1 -6.82%
Cc1ccc(C(=O)c2c3ccc(C(F)(F)F)cc3nn2CCC(N)=O)cc1 5.68%
CCN1CCN(CC(O)COc2ccc3c(C)cc(=O)oc3c2)CC1 (centres undefined) 0.145%
c1ccn2cc(-c3ccc4c(c3)OCCO4)nc2c1 -9.91%
CCN(CC)CCCNc1cc(C)nc2cc(-c3cccs3)nn12 -17.1%
CCN1CCN(c2ccc(NC(=O)c3cccc(OCc4ccccc4)c3)cc2)CC1 -8.32%
CC(C)c1ccc(NC(=O)COc2nncc3ccccc23)cc1 -1.1%
COc1ccc(C(C(=O)NC2CCCCC2)N(C(=O)c2snc(C(N)=O)c2N)c2ccc(OC)cc2OC)cc1 (centres undefined) 4.83%
COc1ccc(Cl)cc1C(=O)Nc1ccc2c(c1)OCO2 -7.6%
Cc1cc(C)n2cc(CSc3nncn3C)nc2n1 -26.3%
C=CCn1c(SCc2ccc(C#N)cc2)nnc1-c1ccc(C)cc1 -1.26%
NC(=O)[C@H]1CC2(CC(c3cccc(NC(=O)COc4ccc(Cl)cc4)c3)=NO2)CN1C(=O)C(c1ccccc1)c1ccccc1 (some centres undefined) -18.9%
COc1cccc(NC(=O)Nc2cccn(Cc3ccc(C)cc3)c2=O)c1 15.4% [at 3.5 µM]
COc1ccc(-n2c(SCc3ccc([N+](=O)[O-])cc3)nnc2-c2ccc(C)cc2)cc1 -12.3%
c1ccc(Nc2cccc(Nc3ccccc3)n2)cc1 46.8%
Cc1cc(N/N=C/c2ccc(O)c(C)c2O)nc(-c2ccccc2O)n1 0.948%
Nc1nnc(-c2ccncc2)s1 1.85%
CN1CCN(Cc2c(C(=O)N/N=C/c3cccc(Br)c3)nnn2-c2nonc2N)CC1 -30.2%
COc1ccccc1-n1c(-c2ccccc2)c[nH]c1=S -13.2%
CCC(C)(C)c1ccc(OCCCC[n+]2cccc(C)c2C)c(C(C)(C)CC)c1 -23%
COc1ccccc1/C=C/C=N/NC(=O)CN1CCN(S(=O)(=O)c2ccc(C)cc2)CC1 -15.5%
Cc1ccc(C(=O)N/C(=C/c2ccco2)C(=O)Nc2cccc(C(=O)O)c2)cc1 4.83%
O=C(C1=C[C@@H](C2CC2)C[C@@H](OCc2ccc(CO)cc2)O1)N1CCN(Cc2ccccc2)CC1 3.16%
Cc1cc(Cl)c2oc(C(=O)N3CCN(C(=O)c4ccco4)CC3)c(C)c2c1 -11.6%
COc1c2ccoc2nc2c(OC)cccc12 0.486%
Cc1c(C)c2ccc(OC(C)C(=O)NCCCN3CCOCC3)c(C)c2oc1=O (centres undefined) -23.6%
CC1=NN(c2ccccc2)C(=O)/C1=C\c1ccc(Br)s1 -15.8%
COc1cccc(/C=N/NC(=O)c2nnn(-c3nonc3N)c2C(C)C)c1OCc1ccc(F)cc1 -10.8%
O=c1c(-c2ccccc2)c(O)c2ccccc2n1-c1ccccc1 -15.8%
COc1ccc(-c2cc(C(F)(F)F)nc(SCC(=O)NCc3cnn(C)c3C)n2)cc1OC -20.2%
Nc1nonc1-n1nnc(C(=O)N/N=C/c2cccc(Cl)c2)c1CSc1ccc(Cl)cc1 -4.32%
CS(=O)(=O)c1ccc(C(=O)OCC(=O)N(CCc2ccccc2)Cc2ccccc2)cc1 0.478%
CCc1cc(=O)oc2c3c(cc(OCC(=O)NCCCC(=O)O)c12)OC(C)(C)CC3 58.4%
Cn1c(CN2CCOCC2)c(C#N)c2ccccc21 -20.3%
CCC(COC)NC(=O)CCc1nnc(Cc2cccc(C(F)(F)F)c2)o1 (centres undefined) 12.3%
COc1cc(C(=O)OCC(=O)Nc2ccc(SC(F)F)cc2)cc(OC)c1OC -11.7%

Reference: PubChem BioAssay AID588849 (Broad Institute, 2011)
